HSF1 inh: HSF1 inhibitors in luciferase reporter cells, primary screen, cell-based, NIH3T3, luminescence; NIH3T3-HGL HSE-luciferase, MG132-induced, luminescence 8 h; stronger effect = lower value; activity change, negative = inhibition, % at 7.5 µM (by protocol); hit rate 0.77% among 300,000;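 active = more than half of replicate wells show activity change below -50%, luminescence cut by over half; inconclusive = some wells, but at most half, below -50%; inactive = no replicate well below -50%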;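 also: luciferase reports HSF-1 transcriptional activity via heat shock element; 0% = median of DMSO wells and -100% = zero luminescence signal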
esBAF inh: Bmi1 luciferase reporter increase in mESCs, primary screen, esBAF inhibitor project, mouse ES cells, Bmi1 luciferase knock-in, single point; 24 h; 100% = twice the neutral-well signal; reporter increase, % at 12.5 µM; hit rate 2% among 350,000; in the data active = activation above about 40%; inconclusive = no clear call, values can overlap the other calls;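 also: 0% = median of the plate's neutral control wells and 100% = double that signal; a rise in the Bmi1 reporter signal indicates esBAF inhibition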
HSF1 activator: HSF-1 activators, primary screen, NIH3T3-HGL cells, MG132 stress, luminescence, single point | NIH3T3-HGL HSF-1 luciferase reporter, 8 h; 100% = twice DMSO control signal | activation, % at 9 µM | hit rate 1.7% among 300,000 | AID 504408, 2011;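 active = mean replicate activation of at least 50% with a set share of replicates each reaching 50%; inconclusive = only one of those two conditions met; inactive = mean below 50% and too few replicates reaching it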;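 also: 0% = median of the neutral control wells and 100% = twice that signal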
Wnt act: Wnt/beta-catenin pathway activators, primary screen, cell-based, plate reader, single point; hit rate 1.2% among 300,000; activation, % at 9.35 µM; AID 743398, 2014; Wnt/beta-catenin reporter cell assay, activator; in the data active = activation above about 30%, passing the limit was not always enough; inconclusive = no clear call, values can overlap the other calls;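 also: 0% = neutral control wells and 100% = positive control wells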
MITF TRPM1 HTS: activators of MITF-driven TRPM1 promoter reporter, primary screen, cell-based, SK-MEL-5, luciferase, single point; hit rate 0.75% among 300,000; SK-MEL-5 TRPM1-promoter luciferase, 24 h; % of positive control, neutral wells = 0; AID 588334, 2011; activation, % at 12.5 µM;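 active = mean activation of at least 80% with every replicate also reaching 80%; inconclusive = mean reaches 80% but some replicate falls short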;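 also: 0% = neutral control wells and 100% = parthenolide positive control wells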
Active calls of the source: *; ? = inconclusive; . = not tested or not shown. Rows were chosen to be rich in hits. Some 3.9% of all compounds tested hit in one or more screens of this group.

SMILES	HSF1 inh	esBAF inh	HSF1 activator	Wnt act	MITF TRPM1 HTS
O=C(c1cccc(Br)c1)c1coc2ccc(O)cc12	.	70*	.	-4	90*
O=C(O)c1ccc(S(=O)(=O)N2CCC(n3nnc4cc(C(F)(F)F)ccc43)CC2)cc1	-1	-7	4	-2	0
CS(=O)(=O)N1CCCCN2[C@H](CO)[C@@H](c3ccc(Br)cc3)[C@@H]2C1	.	-2	.	.	.
O=C(Nc1nccs1)c1ccccc1Br	2	25	-4	0	23
COc1ccc2cc(CCNC(=O)c3ccco3)c(=O)[nH]c2c1	17	37	29	34*	54
COc1ccc2c(C)cc(SCC(=O)Nc3ncc(Cl)cc3Cl)nc2c1	-11	.	-27	-2	-7
N#Cc1ncccc1CCc1cccc(Cl)c1	0	43*	5	0	44
CCOC(=O)c1ccc(-c2ccc(C=O)o2)cc1	26	54*	33	53*	58
C[C@@H]1CCCCO[C@H](CN(C)C(=O)c2ccccc2)[C@H](C)CN([C@@H](C)CO)C(=O)c2cc(NC(=O)CCC(F)(F)F)ccc2O1	.	0	.	.	.
NCC[C@H]1CC[C@H](NC(=O)C2CCCC2)[C@@H](CO)O1	.	-4	.	.	.
CO[C@H]1CN(C)C(=O)c2cc(NS(C)(=O)=O)ccc2OC[C@H](C)N(C(=O)C2CCOCC2)C[C@@H]1C	.	-2	.	.	.
Cc1ccc(C)c(N=Nc2nc3ccccc3n2C)c1	-3	41*	-6	.	0
Cc1ccc(S(=O)(=O)Nc2cccc3c2O[C@H](CN(C)C(=O)Nc2ccc4c(c2)OCO4)[C@H](C)CN([C@H](C)CO)C3=O)cc1	.	72*	.	.	.
CC(C)CN(CC(C)C)C(=O)c1cc2c(=O)n3ccccc3nc2s1	-3	1	-11	0	-1
CCCC(=O)OCCNc1cc(Sc2nccn2C)c2nonc2c1[N+](=O)[O-]	234	-4	290*	-19	-101
Oc1ccccc1CNc1cnc2ccccc2c1	23	54*	22	21	27
CC(=O)n1cc(N(C(=O)CCl)c2ccccc2)c2ccccc21	-46	.	-52	1	.
CC1CCC2(CC1)NC(=O)N(CC(=O)N(Cc1ccccc1)C(C)(C)C)C2=O (stereo unspecified)	.	-7	.	-1	0
O=C(N/N=C/c1sc2ccccc2c1O)c1ccccc1	197	.	270*	.	-27
COc1ccc(NC(=O)N(C)C[C@H]2Oc3ccc(N(C)C)cc3CC(=O)N([C@H](C)CO)C[C@@H]2C)cc1	.	0	.	.	.
COc1ccccc1-c1nnc(-c2ccc(C)cc2)o1	53	.	?	-1	.
C[C@@H]1CCCCO[C@@H](CN(C)Cc2ccc(Cl)c(Cl)c2)[C@@H](C)CN([C@@H](C)CO)C(=O)c2cc(NC(=O)c3ccccc3)ccc2O1	.	7	.	.	.
COc1cccc(-n2cnc3sc(-c4ccccc4)cc3c2=O)c1	24	47*	54*	24	101*
Cc1cc(C(=O)Nc2nc3ccc(Cl)cc3s2)nn1C	18	.	35	60*	.
CC(C)(C)NC(=O)C(c1ccncc1)N(Cc1ccco1)C(=O)c1ccc(-c2ccccc2)[nH]1 (stereo unspecified)	102	.	138*	1	-12
SMILES	HSF1 inh	esBAF inh	HSF1 activator	Wnt act	MITF TRPM1 HTS
CNC(=O)Cn1nc(C)c2ccccc2c1=O	-78*	-4	-82	.	.
CCOC(=O)c1csc(NC(=O)c2ccccc2)n1	26	50*	50	?	.
C=CCn1c(N)c(C(=O)NCCC2=CCCCC2)sc1=S	15	47*	22	10	63
CC(NC(=O)c1ccc(N(C)C)cc1)C(c1cccs1)N1CCN(C)CC1 (stereo unspecified)	.	43*	.	.	67
Cc1ccn2c(C(=O)c3ccc(Cl)cc3)cnc2c1	-7	.	-18	43*	?
O=[N+]([O-])c1ccc(-c2nc3ccc([N+](=O)[O-])cc3[nH]2)cc1	37	.	55*	.	7
NS(=O)(=O)c1cccc(NC(=O)c2cc(=O)c3ccccc3o2)c1	-2	4	7	2	13
COCC(=O)NC[C@@H]1[C@@H](c2ccc(C3=CCCC3)cc2)[C@H](CO)N1C(C)=O	.	-3	.	.	.
CCNC(=O)C[C@H]1CC[C@H]2[C@@H](COc3ccc(NC(=O)c4ccc(F)cc4)cc3C(=O)N2C)O1	.	1	.	.	.
COc1cccc(Nc2nnc(SCc3cc([N+](=O)[O-])cc4c3OCOC4)s2)c1	12	.	16	.	14
COc1ccccc1C(=O)NC(=S)N1CCc2ccccc21	-2	.	-6	0	-19
CO[C@@H]1CN(C)C(=O)c2ccc(NC(=O)C3CC3)cc2OC[C@@H](C)N(C(=O)c2ccccc2)C[C@@H]1C	.	-2	.	.	.
COc1cccc(-c2nnc(-c3ccc4ccccc4c3)o2)c1	.	.	.	51*	56
COC(=O)c1ccc(-c2cc3onc(-c4ccccc4)c3c(=O)n2C)cc1	.	39	.	31*	39
C[C@@H]1CN([C@H](C)CO)C(=O)c2cccc(NC(=O)Nc3ccc(C(F)(F)F)cc3)c2O[C@@H]1CN(C)S(=O)(=O)c1cn(C)cn1	.	9	.	.	.
C/C(=N\Nc1ccc(C(=O)O)cc1)c1ccc(Br)cc1	-19	-20	-34	4	-28
C[C@@H]1CN([C@H](C)CO)C(=O)c2cc(NC(=O)Nc3cccc4ccccc34)ccc2O[C@@H](C)CCCCO[C@H]1CN(C)Cc1ccc2c(c1)OCO2	.	-3	.	.	.
CCC(=O)c1ccc(OCC(O)Cn2nnc3ccccc32)cc1 (stereo unspecified)	13	.	22	3	24
CCC1CSC(Nc2ccc(C(=O)/C=C/c3ccc(Oc4ccccc4)cc3)cc2)=N1 (stereo unspecified)	14	.	14	.	-3
O=C(O)CCn1c2ccccc2c2nc3ccccc3nc21	7	50*	12	2	.
CO[C@@H]1CC[C@@H]2CCN(C)C(=O)CCCN(C)C(=O)c3cccc(C#N)c3OC[C@@H]1O2	.	1	.	.	.
Cc1cc(C(=O)CSc2nnnn2C)c(C)n1CCc1ccc(F)cc1	-2	.	9	.	0
Cc1ccc(/C=N/Nc2ccc(C(=O)O)cc2)s1	-76*	-20	-79	-4	-82

Assay outcomes deposited in PubChem by Broad Institute.
